Screen size: about 5,500 compounds; about 2,000 (36%) were called active. Another 18% or so got no clear call; they are omitted. Cut-off read from the data, not from the text of the source: active = normalized growth mostly below about 0.91 (no sharp cut-off); inconclusive = no clear call, values can overlap the other calls; inactive = mostly above about 0.92. The list shows a part of the results.
Assay: chemical genetic growth profiling, strain panel (AID 1159580);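 note: tested at 20 µM; growth read once vehicle control cultures reached saturation at 30 °C; 1 = growth at the plate median or of vehicle wells; lower values mean less growth of the strain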
Conditions: growth OD

Measured: normalized growth

COC(=O)CCCOc1ccc(Cl)cc1Cl
inactive: S. cerevisiae deletion strains, locus YJR043C, strain POL32, hits give low values 0.979 | S. cerevisiae deletion strains, locus YJR075W, strain HOC1, hits give low values 0.995 | S. cerevisiae deletion strains, locus YKL009W, strain mrt4, hits give low values 1.01 | S. cerevisiae deletion strains, locus YKL068W, hits give low values 0.98 | S. cerevisiae deletion strains, locus YKL085W, strain MDH1 (second series), hits give low values 0.982 | S. cerevisiae deletion strains, locus YKL085W, strain MDH1, hits give low values 0.982 | S. cerevisiae deletion strains, locus YKL160W, strain elf1, hits give low values 0.964 | S. cerevisiae deletion strains, locus YKL190W, strain CNB1, hits give low values 0.99 | S. cerevisiae deletion strains, locus YKR001C, strain vps1, hits give low values 0.987 | S. cerevisiae deletion strains, locus YKR026C, strain gcn3, hits give low values 0.946 | S. cerevisiae deletion strains, locus YKR091W, strain srl3, hits give low values 0.96 | S. cerevisiae deletion strains, locus YLL001W, strain dnm1, hits give low values 0.957 | S. cerevisiae deletion strains, locus YLL026W, hits give low values 0.957 | S. cerevisiae deletion strains, locus YLL041C, strain sdh2, hits give low values 0.957 | S. cerevisiae deletion strains, locus YLR027C, strain aat2, hits give low values 0.952 | S. cerevisiae deletion strains, locus YLR039C, strain RIC1, hits give low values 0.982 | S. cerevisiae deletion strains, locus YLR058C, strain SHM2, hits give low values 1 | S. cerevisiae deletion strains, locus YLR102C, strain apc9, hits give low values 0.997 | S. cerevisiae deletion strains, locus YLR221C, strain rsa3, hits give low values 0.967 | S. cerevisiae deletion strains, locus YLR258W, strain gsy2, hits give low values 0.951 | S. cerevisiae deletion strains, locus YLR262C, strain YPT6 (second series), hits give low values 0.92 | S. cerevisiae deletion strains, locus YLR262C, strain YPT6, hits give low values 0.925 | S. cerevisiae deletion strains, locus YLR268W, strain sec22, hits give low values 1.01 | S. cerevisiae deletion strains, locus YLR320W, strain mms22, hits give low values 0.924 | S. cerevisiae deletion strains, locus YLR330W, strain CHS5, hits give low values 0.991 | S. cerevisiae deletion strains, locus YLR342W, strain FKS1 (second series), hits give low values 1 | S. cerevisiae deletion strains, locus YLR342W, strain FKS1, hits give low values 0.948 | S. cerevisiae deletion strains, locus YLR357W, strain rsc2, hits give low values 0.97 | S. cerevisiae deletion strains, locus YLR370C, strain arc18, hits give low values 0.963 | S. cerevisiae deletion strains, locus YLR371W, strain rom2, hits give low values 0.999 | S. cerevisiae deletion strains, locus YLR384C, strain iki3, hits give low values 0.957 | S. cerevisiae deletion strains, locus YLR418C, strain cdc73, hits give low values 1.02 | S. cerevisiae deletion strains, locus YML016C, strain PPZ1, hits give low values 0.988 | S. cerevisiae deletion strains, locus YML032C, strain rad52, hits give low values 1.01 | S. cerevisiae deletion strains, locus YML120C, strain ndi1, hits give low values 0.967 | S. cerevisiae deletion strains, locus YML124C, strain tub3, hits give low values 0.995 | S. cerevisiae deletion strains, locus YMR058W, strain fet3, hits give low values 0.966 | S. cerevisiae deletion strains, locus YMR078C, strain ctf18, hits give low values 1 | S. cerevisiae deletion strains, locus YMR125W, strain sto1, hits give low values 0.954 | S. cerevisiae deletion strains, locus YMR129W, hits give low values 0.95 | S. cerevisiae deletion strains, locus YMR205C, strain PFK2, hits give low values 0.948 | S. cerevisiae deletion strains, locus YMR223W, strain ubp8, hits give low values 1.01 | S. cerevisiae deletion strains, locus YMR231W, strain pep5, hits give low values 0.949 | S. cerevisiae deletion strains, locus YMR263W, strain SAP30, hits give low values 0.999 | S. cerevisiae deletion strains, locus YMR307W, strain GAS1, hits give low values 0.98 | S. cerevisiae deletion strains, locus YNL067W, strain RPL9B, hits give low values 0.995 | S. cerevisiae deletion strains, locus YNL071W, strain lat1, hits give low values 0.967 | S. cerevisiae deletion strains, locus YNL128W, strain TEP1, hits give low values 1 | S. cerevisiae deletion strains, locus YNL153C, strain GIM3, hits give low values 0.999 | S. cerevisiae deletion strains, locus YNL209W, strain ssb2, hits give low values 0.962 | S. cerevisiae deletion strains, locus YNL233W, strain BNI4, hits give low values 1 | S. cerevisiae deletion strains, locus YNL248C, strain rpa49, hits give low values 0.964 | S. cerevisiae deletion strains, locus YNL250W, strain rad50, hits give low values 0.978 | S. cerevisiae deletion strains, locus YNL271C, strain bni1, hits give low values 0.976 | S. cerevisiae deletion strains, locus YNL298W, strain CLA4, hits give low values 0.985 | S. cerevisiae deletion strains, locus YNL307C, strain MCK1, hits give low values 0.968 | S. cerevisiae deletion strains, locus YNL322C, strain KRE1 (second series), hits give low values 0.957 | S. cerevisiae deletion strains, locus YNL322C, strain KRE1, hits give low values 0.994 | S. cerevisiae deletion strains, locus YNR049C, strain mso1, hits give low values 0.95 | S. cerevisiae deletion strains, locus YNR052C, strain pop2, hits give low values 1.01 | S. cerevisiae deletion strains, locus YOL006C, strain TOP1, hits give low values 0.971 | S. cerevisiae deletion strains, locus YOL012C, strain htz1 1.55 | S. cerevisiae deletion strains, locus YOL147C, strain pex11, hits give low values 0.99 | S. cerevisiae deletion strains, locus YOR001W, strain rrp6, hits give low values 0.983 | S. cerevisiae deletion strains, locus YOR061W, strain CKA2, hits give low values 0.989 | S. cerevisiae deletion strains, locus YOR069W, strain VPS5, hits give low values 1 | S. cerevisiae deletion strains, locus YOR070C, strain gyp1, hits give low values 0.956 | S. cerevisiae deletion strains, locus YOR080W, strain dia2, hits give low values 0.946 | S. cerevisiae deletion strains, locus YOR083W, strain WHI5, hits give low values 0.957 | S. cerevisiae deletion strains, locus YOR106W, strain vam3, hits give low values 0.991 | S. cerevisiae deletion strains, locus YOR136W, strain idh2, hits give low values 1 | S. cerevisiae deletion strains, locus YOR144C, strain elg1, hits give low values 0.998 | S. cerevisiae deletion strains, locus YOR184W, strain ser1, hits give low values 0.993 | S. cerevisiae deletion strains, locus YOR265W, strain rbl2, hits give low values 0.956 | S. cerevisiae deletion strains, locus YOR270C, strain vph1, hits give low values 0.963 | S. cerevisiae deletion strains, locus YOR290C, strain snf2, hits give low values 0.974 | S. cerevisiae deletion strains, locus YOR316C, strain cot1, hits give low values 1 | S. cerevisiae deletion strains, locus YPL051W, strain arl3, hits give low values 0.972 | S. cerevisiae deletion strains, locus YPL055C, strain LGE1, hits give low values 0.978 | S. cerevisiae deletion strains, locus YPL078C, strain atp4, hits give low values 0.948 | S. cerevisiae deletion strains, locus YPL106C, strain sse1, hits give low values 0.964 | S. cerevisiae deletion strains, locus YPL240C, strain hsp82, hits give low values 0.948 | S. cerevisiae deletion strains, locus YPL241C, strain CIN2, hits give low values 0.993 | S. cerevisiae deletion strains, locus YPR119W, strain clb2, hits give low values 0.995 | S. cerevisiae deletion strains, locus YPR141C, strain kar3, hits give low values 0.981 | S. cerevisiae deletion strains, locus YPR163C, strain tif3, hits give low values 1 | S. cerevisiae deletion strains, locus YPR167C, strain met16, hits give low values 0.999 | S. cerevisiae deletion strains, strain wtn01, hits give low values 0.995 | S. cerevisiae strains, strain wild type, hits give low values 0.975

Source: PubChem BioAssay AID1159580 (chemical genetic matrix, 2015)
